# Only some compounds are listed: those with a hit (about 6.5% of all), similar ones and a draw of the others.
# Autofluor 339 – intrinsic fluorescence of library compounds, ex339/em460 – biochemical, MLSMR library, data from DPM-DC assay, artefact control, profiling panel | compound autofluorescence, ex339/em460 nm, NADH buffer; stronger effect = higher value; 1 = no-compound wells, NADH background | fluorescence fold increase at 10 µM | actives 5.5% (n = 65,000) | AID 709;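 active = at 10 µM, mean starting fluorescence two-fold or more over control wells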;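 also: signal is the first read of a kinetic run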
# Spn DPM-DC inh – S. pneumoniae DPM-DC inhibition; AID 556; calls only at 10 µM; purified DPM-DC, PK/LDH coupled NADH fluorescence; actives 0.49% (n = 65,000);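 active = the 320 compounds with the highest percent inhibition in the single-dose primary screen, excluding strongly autofluorescent ones, cut at about 32% in these data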;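 also: kinetic rate of NADH fluorescence loss reporting ADP formed by the decarboxylase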
# Spn MK inh – inhibitors of Streptococcus pneumoniae mevalonate kinase | actives 0.48% (n = 65,000) | inhibition, % at 10 µM | purified MK, PK/LDH-coupled NADH absorbance 340 nm;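 active = ranked among the strongest by inhibition in the single 10 µM screen, a fixed top-ranked set picked for dose follow-up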
# NADH coupling – inhibition of NAD/NADH coupling enzymes, library profiling | coupled PK/LDH NADH assays, four targets | IC50, µM (series often up to 10 µM), for the others: top-dose inhibition | actives 0.02% (n = 65,000);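 active = single-dose screening hits from any of four coupled enzyme assays that gave an IC50 when retested across doses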;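 also: the DPM-DC format reads NADH fluorescence rather than 340 nm absorbance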
# Spn PMK inh – blocks S. pneumoniae phosphomevalonate kinase. purified PMK, PK/LDH-coupled NADH absorbance 340 nm. inhibition, % at 10 µM. actives 0.49% (n = 65,000). AID 539;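 active = top-ranked compounds by inhibition in the single 10 µM screen, taking a fixed number of the strongest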;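 also: 0% = full reaction with DMSO carrier and 100% = background rate without enzyme reaction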
# A340 absorber – compound absorbs light at 340 nm; compound absorbance at 340 nm, fold over control; fold change at 10 µM; 65,000 tested, under 10 active;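 active = at 10 µM dose, initial 340 nm absorbance at least 2 fold that of control wells; inactive = change under 2 fold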;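 also: initial absorbance extrapolated from kinetic A340 decline of NADH oxidation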
# Numbers without * were called inactive; i = inactive; / = no result given; + = active, no number.
SMILES,Autofluor 339,Spn DPM-DC inh,Spn MK inh,NADH coupling,Spn PMK inh,A340 absorber
Cc1ccc(-n2nnnc2SCc2nnc(-c3ccccc3Br)o2)c(C)c1,1.05,i,1.0,6.0%,14.0,1.02
CC(Oc1ccccc1)C(=O)Nc1ccc(S(=O)(=O)NCC2CCCO2)cc1 (stereo not given),1.06,i,10.0,2.0%,7.0,1.01
Cc1ccc2nc(-c3ccc(S(=O)(=O)N4CCOCC4)cc3)cn2c1,3.02*,/,9.0,4.0%,6.0,1.01
CCOc1ccccc1CN1CCN(S(=O)(=O)CC)CC1,1,i,58.0*,23.0%,10.0,1.03
N#Cc1c(N)nc(N2CCCC2)c(C#N)c1-c1ccc(Cl)cc1,1.09,i,3.0,4.0%,8.0,1.03
CCCc1nc(N2CCCC2)c(C#N)c2c1CCCC2,2.06*,i,20.0,7.0%,0.0,1.03
O=S1(=O)c2cccc3cccc(c23)N1Cc1nnc(-c2ccccc2Br)o1,1.72,i,8.0,5.0%,6.0,1
CCOC(=O)c1[nH]c2ccc(OC)cc2c1NC(=O)CN1CCN(c2ccccn2)CC1,1.97,+,0.0,25.0%,41.0,1.02
CCn1c(SCC(=O)Nc2cccc(C(C)=O)c2)nnc1C(C)C,1.24,+,0.0,35.0%,16.0,1.02
c1ccc2c(c1)[nH]c1c(NCC3CCCO3)ncnc12 (stereo not given),2.78*,i,7.0,11.0%,10.0,1.09
O=C(CCn1c(=S)[nH]c2ccccc2c1=O)N1CCOCC1,1.05,i,8.0,3.0%,1.0,1.07
CCCc1nc(SCC(N)=O)[nH]c(=O)c1CC,1.13,i,5.0,7.0%,16.0,0.98
COc1ccc2[nH]cc(C(=O)N3CCCCC3)c(=O)c2c1,2.08*,i,9.0,5.0%,2.0,1.08
CCOC(=O)c1oc2cc(O)ccc2c(=O)c1-c1ccccc1OC,1.03,i,4.0,9.0%,20.0,1.11
CC1=C(C(=O)Nc2ccccc2)C(c2ccc3c(c2)OCO3)C2=C(CCCC2=O)N1 (stereo not given),2.22*,i,4.0,7.0%,5.0,1.12
Cc1ccc(C)n1-c1ncn[nH]1,1.02,i,2.0,6.0%,15.0,0.99
CCOc1cccc2sc(NC(=O)c3ccc(Br)s3)nc12,2.09*,/,1.0,1.0%,0.0,1.15
COc1ccc(OC)c(NC(=O)CN2C(=O)c3ccccc3S2(=O)=O)c1,1.15,i,1.0,0.0%,0.0,0.99
CCCCN(CC)CCNC(=O)c1cc2c(=O)n(C)c3ccccc3c2n1C,2.06*,/,8.0,9.0%,9.0,1.06
CCOC(=O)c1c(NC(=O)c2cccs2)sc2c1CCN(C(=O)OCC)C2,2.03*,/,0.0,2.0%,10.0,1.02
Cc1ccc2[nH]c(=O)c(CN(CCCN3CCOCC3)C(=O)Nc3cccc(Cl)c3)cc2c1,1.17,i,6.0,2.0%,12.0,1.01
COc1cccc(CN2CCCC(C(=O)N3CCCCC3)C2)c1OC (stereo not given),1.16,i,0.0,3.0%,8.0,1.03
CCOC(=O)c1ccc2[nH]c3c(c2c1)CN(C)CC3,1.14,i,4.0,2.0%,4.0,0.99
CCOc1ccccc1NC(=O)Cn1cnc2c(cnn2-c2ccc(C)c(C)c2)c1=O,1.61,i,4.0,6.0%,13.0,0.96
Cc1nnc(C)c2c(C)n(C(C)c3ccccc3)c(C)c12 (stereo not given),2.11*,i,6.0,3.0%,0.0,1.05
SMILES,Autofluor 339,Spn DPM-DC inh,Spn MK inh,NADH coupling,Spn PMK inh,A340 absorber
Nc1c(S(=O)(=O)c2ccccc2)c2nc3ccccc3nc2n1/N=C/c1cccc(O)c1,3.72*,/,10.0,7.0%,4.0,1.1
COc1ccc(-n2c3c(cc(C(=O)Nc4ccc5c(c4)C(=O)NC5=O)c2=O)C(=O)CCC3)cc1,1.23,i,8.0,7.0%,13.0,1.14
CC(=O)N1CCc2cc(S(=O)(=O)NCCN3CCC(C)CC3)ccc21,1.11,i,0.0,4.0%,12.0,1.05
Cc1cc(N2CCCCC2)n2ncc(-c3ccccc3)c2n1,2.54*,i,10.0,7.0%,12.0,1.04
O=C(CN1c2cccc3cccc(c23)S1(=O)=O)NCc1ccc2c(c1)OCO2,1.82,i,2.0,7.0%,2.0,1.09
O=C(Cn1ncc2c(=O)oc3ccccc3c21)NC1CC1,1.11,i,3.0,4.0%,10.0,0.99
CCOC(=O)C1CCN(C(=O)Nc2ccc3nc(-c4ccco4)c(-c4ccco4)nc3c2)CC1,1.74,i,20.0,15.0%,0.0,1.06
O=C(NC1CCCCC1)N(CCN1CCCC1)Cc1cc2cc3c(cc2[nH]c1=O)OCCO3,3.59*,+,0.0,19.0%,14.0,1.03
Cn1c(C(=O)N2CCN(c3ccccn3)CC2)cc2c(=O)n(C)c3ccccc3c21,1.07,i,7.0,5.0%,3.0,1.05
Cc1ccccc1OCCCCc1c(C)n[nH]c1C,1.07,i,7.0,15.0%,31.0*,1.01
Cc1ccc(C)c2[nH]c(=O)c(CN(CC3CCCO3)C(=O)NC3CCCCC3)cc12 (stereo not given),1.57,i,5.0,4.0%,7.0,1.04
Cc1cc(=O)oc2cc3c(cc12)OCCN3,2.08*,/,4.0,8.0%,11.0,1.12
O=C(c1noc2c1CCCC2)N1CCCCC1,0.67,+,10.0,19.0%,8.0,0.99
O=c1c2ccccc2nnn1CSc1nnc(-c2cccs2)n1Cc1ccccc1,1.04,i,76.0*,31.0%,10.0,1.01
Cc1c(C(C)O)nnn1-c1nonc1N (stereo not given),1.01,i,9.0,9.0%,13.0,0.97
c1ccc(Nc2cc(-c3ccccc3)nc3ncnn23)cc1,1.17,i,5.0,6.0%,12.0,1.04
CCCc1cc(C(=O)Nc2sc(C)c(C)c2C(=O)OCC)no1,2.44*,/,2.0,3.0%,4.0,1
Cc1cc(=O)oc(C)c1C(=O)N[C@@H]1CCCCNC1=O,1.08,i,9.0,4.0%,4.0,1
CCN(CC)S(=O)(=O)c1ccc(C(=O)OCn2nnc3ccccc3c2=O)cc1,1.03,i,8.0,8.0%,12.0,1
Cc1cccc2cc(C#N)c(SCC(=O)N3CCC(C)CC3)nc12,1.12,i,6.0,8.0%,14.0,1
O=C1CN(c2nc3ccccc3n3cnnc23)CC(=O)N1CCc1ccccc1,1.01,i,7.0,5.0%,17.0,0.99
N=c1c(C(=O)NCc2ccco2)cc2c(=O)n3ccccc3nc2n1Cc1ccccc1,2.39*,i,12.0,17.0%,16.0,1.03
O=C(NCC1CCCO1)c1nnc(Cc2ccc(F)cc2)o1 (stereo not given),1.11,i,0.0,4.0%,11.0,1.03
CCS(=O)(=O)N1CCN(Cc2ccccc2OC)CC1,1.05,i,2.0,9.0%,18.0,1.03

# Compound activity (PubChem BioAssay)
